# A selection: hits, their analogues and other compounds. The true share with any hit is near 2.1%.
# PrPC surface inh: cell surface PrPC inhibition, primary TR-FRET screen. P04156. TR-FRET read-out. inhibition, % at 13.8 µM. 0.43% of 370,000 active; in the data active means inhibition above about 24%; further: 0% = median of the test wells and 100% = reference compound wells
# PfHsp40 yeast: restores yeast growth despite PfHsp40 toxicity; S. cerevisiae expressing PfHsp40, growth rescue, ATP luminescence; growth rescue, % at 12.5 µM; AID 504582; 0.68% of 340,000 active; in the data active means growth rescue above about 28%, passing the limit was not always enough;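 further: yeast W303a lacking pdr1 and pdr3 grown in galactose medium; growth measured after three days at 30 °C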
# MazF activator: increases E. coli MazEF RNase cleavage of RNA. FAM/BHQ RNA-DNA oligo cleavage fluorescence, 5 h. activation, % at 20 µM. 0.32% of 350,000 active; in the data active means activation above about 50%
# DUSP3 inh: inhibitors of human VHR1 phosphatase (DUSP3); 0.52% of 290,000 active; AID 1654; recombinant VHR phosphatase, pNPP absorbance; P51452; inhibition, % at 13.3 µM; in the data active means inhibition above about 50%
# BJeLR lethal: kills HRASV12-expressing BJeLR cells | BJeLR (HRASV12) viability, CellTiter-Glo ATP luminescence, 48 h | 0.17% of 300,000 active | inhibition, % (concentration not given with the values); in the data active means inhibition above about 50%
# PrP UTR inh: inhibition of PrP 5' UTR reporter expression; inhibition, % (test concentration not listed); cell-based PrP 5' UTR mRNA reporter, plate reader; 0.35% of 340,000 active; AID 488862; in the data active means inhibition above about 52%; further: 0 = median of the neutral control wells
# PrPC TRFRET cf: confirmation of inhibitors of cell surface human prion protein; shares compounds with PrPC surface inh; 65% of 1,500 active; cell surface PrPC level, TR-FRET; inhibition, % at 13.8 µM; in the data active means inhibition above about 25%
# LD9 tox: counter-screen for PrPc inhibitors: cytotoxicity in LD9 cells | AID 743201 | shares compounds with PrPC surface inh | luminescence viability | inhibition, % at 13.8 µM | 29% of 1,500 active; in the data active means inhibition above about 9.5%
# An asterisk follows results filed as active; ? = inconclusive; · = no result shown.
SMILES,PrPC surface inh,PfHsp40 yeast,MazF activator,DUSP3 inh,BJeLR lethal,PrP UTR inh,PrPC TRFRET cf,LD9 tox
Cc1c(C(=O)N2CCC2(C)C(=O)O)oc2ccccc12 (configuration not stated),-3.5,·,·,·,·,·,·,·
COc1ccc(NC(=S)Nc2cc(-c3ccccc3)[nH]n2)cc1Cl,12.1,0.0,2.7,-0.1,17.9,-7.7,·,·
O=C(Nc1c(-c2cccs2)nc2ccccn12)c1ccc2ccccc2c1,·,·,·,-10.5,-1.4,·,·,·
COc1ccc(-c2nnc(-c3ccc(Br)o3)o2)cc1OC,59.7*,-0.2,-5.0,12.1,-12.9,-24.9,75.7*,-3.2
CC(=O)c1cccc(NC(=O)C2=CN3CCS(=O)(=O)N=C3C=C2)c1,46.1*,-1.4,6.6,·,·,-8.4,45.5*,5.1
CCOC(=O)c1c(NC(=O)COc2ncnc3ccccc23)sc(C(C)=O)c1C,28.8*,-0.6,-3.6,4.4,-12.4,-9.8,36.1*,0.6
CCOC(=O)C1=C(c2ccccc2)NC(=O)NC1c1ccc(O)c(Cl)c1 (configuration not stated),36.4*,-0.3,-0.6,4.9,0.5,-5.0,49.3*,52.2*
O=C1C=CN2CCCCC2CC1 (configuration not stated),8.5,0.7,-11.4,·,·,-13.9,·,·
N#Cc1ccc(C(=O)N2CCC3CC2c2cc(-c4ccccc4)ccc23)cc1 (configuration not stated),-3.4,1.6,-3.0,·,·,-27.5,·,·
C[C@@H]1CN([C@H](C)CO)C(=O)CCCn2cc(nn2)CO[C@H]1CN(C)C(=O)Nc1ccc2c(c1)OCO2,-2.1,·,6.1,·,·,·,·,·
CC(C)OC(=O)CSc1nc(Cc2ccccc2)nc2ccccc12,59.6*,1.0,-8.9,-1.3,6.0,-18.6,87.5*,3.0
CCN1CCN(C(c2ccc(OC)cc2)c2nnnn2Cc2ccc3c(c2)OCO3)CC1 (configuration not stated),-4.9,-1.7,7.8,6.9,12.8,-15.5,·,·
CCN1C(=O)C2(C(C(=O)c3cc4ccccc4o3)=C(O)C(=O)N2CCCN2CCOCC2)c2ccccc21 (configuration not stated),72.0*,-1.0,-2.2,-4.0,-6.3,-16.3,99.3*,-8.1
O=C(NCc1cccc(C(F)(F)F)c1)c1ccc2nc([C@H]3C[C@H](O)[C@@H](CO)O3)[nH]c2c1,4.0,·,·,·,·,·,·,·
Cc1cc(=O)n(C)c2ccccc12,8.7,0.4,4.9,2.0,12.6,-30.8,·,·
Cn1c(SCC(=O)Nc2ccc3nc(SCC(=O)NC4CC4)sc3c2)nnc1-c1ccccc1,-2.2,0.5,-12.8,-12.5,-2.5,-9.3,·,·
C=CCN1C(=O)[C@H](CC(=O)NCc2ccccc2)[C@@]2(C(=O)OCC)CCCC=C12,-1.3,·,·,·,·,·,·,·
CC(C)c1ccc(C(CC(=O)O)N2Cc3ccccc3C2=O)cc1 (configuration not stated),9.3,-1.3,9.6,·,2.8,-25.9,·,·
O=C(CN1C(=O)c2ccccc2S1(=O)=O)c1ccccc1,-1.7,-0.9,4.5,10.5,11.6,32.0,·,·
Cc1cc2cc(CNC(=O)c3ccc(S(=O)(=O)N4CCCCC4)cc3)ccc2[nH]1,28.9*,1.1,-0.1,10.8,-10.2,-2.0,12.1,-4.6
Cc1ccnc(NC(=O)Cc2ccc(-c3ccccc3)cc2)c1,34.8*,-0.7,-14.2,10.5,9.7,-37.5,40.9*,7.6
O=C(Nc1cccc(S(=O)(=O)Nc2ccc(Cl)cc2)c1)c1cc2c(s1)CCCC2,26.5*,0.5,8.9,7.8,-2.4,-3.5,32.1*,-3.1
CC1(C)CC(=O)C(CS(=O)(=O)c2ccccc2)=C(Cl)C1,2.4,-0.6,-1.4,0.3,6.8,-11.8,·,·
CC(C)(C)c1ccc(S(=O)(=O)NC(=O)C2(C)CCN2C(=O)Cc2cccc3ccccc23)cc1 (configuration not stated),-0.2,·,·,·,·,·,·,·
CC(C)c1nc(SCC(=O)Nc2nc3c(s2)CCCC3)c2ccccc2n1,60.3*,22.2,-3.7,-12.6,0.3,-9.1,74.8*,-0.9
SMILES,PrPC surface inh,PfHsp40 yeast,MazF activator,DUSP3 inh,BJeLR lethal,PrP UTR inh,PrPC TRFRET cf,LD9 tox
COc1cccc2c1OCC(C(=O)Nc1nccs1)=C2,-6.1,-1.6,14.0,17.2,7.0,-41.4,·,·
Cc1cc(NC(=O)C(C)Sc2nc(-c3cccs3)nc3ccccc23)no1 (configuration not stated),42.5*,0.4,19.2,·,·,-15.7,102.1*,-4.2
CC(C)[C@@H](NC(=O)OC(C)(C)C)c1cc(C(=O)c2c(-c3ccccc3)[nH]c3ccccc23)c(N)s1,41.3*,·,·,·,·,·,29.6*,-9.6
Cn1cnnc1SCC(=O)c1c(N)n(Cc2ccccc2)c(=O)n(C)c1=O,35.8*,-1.0,10.4,25.6,3.4,-24.3,18.6,-7.0
O=C(CSc1ncnc2ccccc12)Nc1cccc(S(=O)(=O)N2CCOCC2)c1,68.0*,1.0,3.7,3.5,2.6,-44.9,65.6*,3.0
CC1CC1C(=O)N(C)CC(=O)Nc1ccccc1Br (configuration not stated),2.0,-0.8,3.6,·,·,-11.5,·,·
CCC(C)(C)n1nnnc1CN1CCC(c2nc3ccc(C)cc3[nH]2)CC1,32.5*,1.1,-2.6,35.6,-11.3,-5.3,32.1*,0.7
Cc1cc2cc(CNC(=O)c3ccc(S(=O)(=O)N(C)C)cc3)ccc2n1C,53.6*,1.3,-12.6,36.3,-9.0,4.5,36.4*,-4.3
Cc1ccc2c(c1)c(C1=c3ccccc3=NC1=O)c(O)n2C,3.4,0.9,11.4,-1.9,8.4,-7.5,·,·
S=C(NCCN1CCOCC1)Nc1ccc(Cl)cc1Cl,-3.5,1.5,3.6,-6.9,-3.6,-26.1,·,·
Cc1ccc2c(c1)S/C(=C\c1cccc[n+]1C)N2CCO,-2.7,-0.6,-5.5,-1.2,4.2,-3.1,·,·
CCc1cc2cccc(C)c2nc1SCC(=O)Nc1nonc1C,30.6*,-2.2,3.4,10.3,5.2,-20.1,35.2*,-4.5
NS(=O)(=O)c1ccc(CCNC(=O)CCCCCn2c(=S)[nH]c3ccc(Br)cc3c2=O)cc1,24.9*,1.0,11.7,14.7,0.6,51.3,37.0*,-4.0
Cc1nnc(NC(=O)CSc2nc(C(C)C)nc3ccccc23)s1,28.7*,-0.9,4.1,1.8,7.6,-15.8,78.4*,-3.7
Brc1ccc2ncnc(NCc3ccccc3)c2c1,47.6*,?,2.8,-19.1,10.0,14.5,50.2*,12.5*
CN(C)S(=O)(=O)c1ccc(NC(=O)CSc2ncnc3ccccc23)cc1,50.3*,-0.4,1.9,-4.6,2.0,-9.1,53.4*,-12.8
COc1ccc(C(=O)N(C)Cc2ccc(C)o2)cc1OC1CCN(C(C)C)CC1,-3.0,-0.9,-4.6,49.1,-4.1,-15.2,·,·
